Values joined by “and” are separate entries in the source; they are usually repeats but may differ in a detail not shown here. Identical values can stand only once. Screen size: about 5,500 compounds; about 2,000 (36%) were called active. About 18% were inconclusive and are not listed. Cut-off read from the data, not from the text of the source: active = normalized growth mostly below about 0.91 (no sharp cut-off); inconclusive = no clear call, values can overlap the other calls; inactive = mostly above about 0.92. Some of the results follow.
Experiment: chemical genetic growth profiling, strain panel (AID 1159580);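 note: tested at 20 µM; growth read once vehicle control cultures reached saturation at 30 °C; 1 = growth at the plate median or of vehicle wells; lower values mean less growth of the strain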
Details: S. cerevisiae deletion strains, growth OD
[1] = locus YDR150W, strain NUM1, hits give low values
[2] = locus YJR075W, strain HOC1, hits give low values
[3] = locus YMR263W, strain SAP30, hits give low values
[4] = locus YMR307W, strain GAS1, hits give low values
[5] = locus YNL128W, strain TEP1, hits give low values
[6] = locus YPL055C, strain LGE1, hits give low values
[7] = locus YAL013W, strain DEP1, hits give low values
[8] = locus YAL040C, strain CLN3, hits give low values
[9] = locus YCL061C, strain MRC1 (second series), hits give low values
[10] = locus YDR363W, strain ESC2, hits give low values
[11] = locus YER002W, strain NOP16, hits give low values
[12] = locus YNL153C, strain GIM3, hits give low values
[13] = locus YNL175C, strain NOP13, hits give low values
[14] = locus YNL197C, strain WHI3, hits give low values
[15] = locus YNL224C, strain SQS1, hits give low values
[16] = locus YOR083W, strain WHI5 (second series), hits give low values

Measured: normalized growth

CC(C)/C(O)=C1/C(=O)O[C@@H](c2ccoc2)[C@]2(C)C(O)[C@@H](O)[C@@]34OC5(C)OC67CC(C)(C(O)[C@]6(O)[C@@H](O)[C@]3(O5)C12)[C@H](CC(=O)O)[C@]74C (some centres not stated)
inactive: locus YAL021C, strain ccr4, hits give low values 0.945 | locus YAL026C, strain drs2, hits give low values 1.01 | locus YAL030W, strain snc1, hits give low values 0.979 | locus YBL061C, strain skt5, hits give low values 1.01 | locus YBR009C, strain hhf1, hits give low values 0.993 | locus YBR021W, strain FUR4, hits give low values 0.991 | locus YBR023C, strain chs3, hits give low values 0.992 | locus YBR171W, strain sec66, hits give low values 1.01 | locus YBR229C, strain ROT2, hits give low values 1 | locus YBR231C, strain swc5, hits give low values 1.03 | locus YBR279W, strain paf1, hits give low values 0.997 | locus YCL011C, strain gbp2, hits give low values 0.975 | locus YCL016C, strain dcc1, hits give low values 0.982 | locus YCL029C, strain bik1, hits give low values 0.997 | locus YCL061C, strain MRC1, hits give low values 0.998 | locus YCL069W, strain vba3, hits give low values 0.981 | locus YCR088W, strain abp1, hits give low values 0.994 | locus YDL005C, strain med2, hits give low values 0.985 | locus YDL035C, strain GPR1, hits give low values 0.993 | locus YDL040C, strain nat1, hits give low values 0.995 | locus YDL074C, strain BRE1, hits give low values 1 | locus YDL101C, strain DUN1, hits give low values 1.01 | locus YDL185W, strain tfp1, hits give low values 1.02 | locus YDL192W, strain arf1, hits give low values 1.01 | locus YDR001C, strain nth1, hits give low values 0.974 | locus YDR069C, strain doa4, hits give low values 1.02 | locus YDR101C, strain arx1, hits give low values 0.986 | locus YDR137W, strain rgp1, hits give low values 0.992 | [1] 0.965 | locus YDR159W, strain sac3, hits give low values 1.06 | locus YDR162C, strain NBP2, hits give low values 1.01 | locus YDR195W, strain ref2 0.974 | locus YDR297W, strain sur2, hits give low values 1.01 | locus YDR318W, strain mcm21, hits give low values 1.01 | locus YDR334W, strain swr1, hits give low values 0.988 | locus YDR335W, strain msn5, hits give low values 0.987 | locus YDR388W, hits give low values 1 | locus YDR392W, strain spt3, hits give low values 0.933 | locus YDR502C, strain sam2, hits give low values 1.01 | locus YEL003W, strain gim4, hits give low values 1.01 | locus YEL037C, strain rad23, hits give low values 0.99 | locus YEL061C, strain CIN8 (second series), hits give low values 0.985 | locus YER015W, strain faa2, hits give low values 1.01 | locus YER016W, strain bim1, hits give low values 0.998 | locus YER110C, hits give low values 1.01 | locus YER111C, strain swi4, hits give low values 0.981 | locus YER155C, strain BEM2 (second series), hits give low values 1.04 | locus YER155C, strain BEM2, hits give low values 1 | locus YER167W, strain BCK2, hits give low values 0.996 | locus YFR010W, strain ubp6, hits give low values 1.01 | locus YGL078C, strain dbp3, hits give low values 1.02 | locus YGL086W, strain mad1, hits give low values 1 | locus YGL167C, strain pmr1, hits give low values 0.993 | locus YGL173C, strain kem1, hits give low values 1.02 | locus YGL227W, strain vid30, hits give low values 0.993 | locus YGL240W, strain doc1, hits give low values 1.02 | locus YGL248W, strain PDE1, hits give low values 0.997 | locus YGL253W, strain hxk2, hits give low values 1.01 | locus YGR135W, strain pre9, hits give low values 1.02 | locus YGR229C, strain SMI1, hits give low values 0.991 | locus YGR252W, strain gcn5, hits give low values 0.988 | locus YHR013C, strain ard1, hits give low values 0.976 | locus YHR027C, strain rpn1, hits give low values 0.994 | locus YHR030C, strain SLT2, hits give low values 0.951 | locus YHR079C, strain IRE1 (second series), hits give low values 1.01 | locus YHR079C, strain IRE1, hits give low values 0.984 | locus YHR094C, strain hxt1, hits give low values 1.01 | locus YHR129C, strain ARP1, hits give low values 0.999 | locus YHR142W, strain chs7, hits give low values 0.945 | locus YHR200W, strain rpn10, hits give low values 1.01 | locus YIL066C, strain RNR3, hits give low values 0.991 | locus YIL073C, strain SPO22, hits give low values 1.06 | locus YIL125W, strain kgd1, hits give low values 1 | locus YIR030C, strain dcg1, hits give low values 1.01 | locus YJL092W, strain hpr5, hits give low values 0.989 | locus YJL095W, strain BCK1 (second series), hits give low values 1 | locus YJL095W, strain BCK1, hits give low values 1.03 and 0.971 | locus YJL115W, strain asf1, hits give low values 0.977 | locus YJL129C, strain trk1, hits give low values 0.997 | locus YJL134W, strain LCB3, hits give low values 0.993 | locus YJL154C, strain vps35, hits give low values 0.98 | locus YJL164C, strain tpk1, hits give low values 0.958 | locus YJL166W, strain qcr8, hits give low values 1 | locus YJL168C, strain set2, hits give low values 1.01 | locus YJL187C, strain SWE1 (second series), hits give low values 1.01 | locus YJR066W, strain TOR1, hits give low values 0.926 | [2] 1 | locus YKL009W, strain mrt4, hits give low values 1.02 | locus YKL068W, hits give low values 0.999 | locus YKL085W, strain MDH1 (second series), hits give low values 1.01 | locus YKL085W, strain MDH1, hits give low values 1.01 | locus YKL160W, strain elf1, hits give low values 0.962 | locus YKL190W, strain CNB1, hits give low values 0.986 | locus YKR001C, strain vps1, hits give low values 1.01 | locus YKR026C, strain gcn3, hits give low values 0.994 | locus YKR091W, strain srl3, hits give low values 0.991 | locus YLL001W, strain dnm1, hits give low values 0.973 | locus YLL026W, hits give low values 0.992 | locus YLL041C, strain sdh2, hits give low values 0.985 | locus YLR027C, strain aat2, hits give low values 0.999 | locus YLR039C, strain RIC1, hits give low values 1.06 | locus YLR058C, strain SHM2, hits give low values 1.01 | locus YLR102C, strain apc9, hits give low values 0.998 | locus YLR113W, strain HOG1, hits give low values 0.997 | locus YLR221C, strain rsa3, hits give low values 1.05 | locus YLR258W, strain gsy2, hits give low values 0.998 | locus YLR262C, strain YPT6 (second series), hits give low values 0.979 | locus YLR262C, strain YPT6, hits give low values 1.1 | locus YLR268W, strain sec22, hits give low values 0.999 | locus YLR320W, strain mms22, hits give low values 1.04 | locus YLR330W, strain CHS5, hits give low values 1 | locus YLR342W, strain FKS1 (second series), hits give low values 0.985 | locus YLR342W, strain FKS1, hits give low values 0.995 | locus YLR357W, strain rsc2, hits give low values 1.01 | locus YLR370C, strain arc18, hits give low values 0.977 | locus YLR371W, strain rom2, hits give low values 1.01 | locus YLR384C, strain iki3, hits give low values 0.997 | locus YLR418C, strain cdc73, hits give low values 1.03 | locus YML016C, strain PPZ1, hits give low values 1.01 | locus YML032C, strain rad52, hits give low values 1.01 | locus YML120C, strain ndi1, hits give low values 0.973 | locus YML124C, strain tub3, hits give low values 1.02 | locus YMR058W, strain fet3, hits give low values 1 | locus YMR078C, strain ctf18, hits give low values 1.02 | locus YMR125W, strain sto1, hits give low values 0.951 | locus YMR129W, hits give low values 0.989 | locus YMR205C, strain PFK2, hits give low values 0.978 | locus YMR223W, strain ubp8, hits give low values 1.01 | locus YMR231W, strain pep5, hits give low values 1 | [3] 1.01 | [4] 0.982 | locus YNL067W, strain RPL9B, hits give low values 1.03 | locus YNL071W, strain lat1, hits give low values 0.987 | [5] 1 | locus YNL183C, strain NPR1, hits give low values 0.939 | locus YNL209W, strain ssb2, hits give low values 0.988 | locus YNL233W, strain BNI4, hits give low values 0.981 | locus YNL248C, strain rpa49, hits give low values 1.03 | locus YNL250W, strain rad50, hits give low values 1.01 | locus YNL271C, strain bni1, hits give low values 1.01 | locus YNL298W, strain CLA4, hits give low values 1.01 | locus YNL307C, strain MCK1, hits give low values 1 | locus YNL322C, strain KRE1 (second series), hits give low values 1.02 | locus YNR049C, strain mso1, hits give low values 0.974 | locus YNR052C, strain pop2, hits give low values 1.02 | locus YOL012C, strain htz1 0.728 | locus YOL147C, strain pex11, hits give low values 1.01 | locus YOR001W, strain rrp6, hits give low values 1.04 | locus YOR061W, strain CKA2, hits give low values 1 | locus YOR069W, strain VPS5, hits give low values 0.998 | locus YOR070C, strain gyp1, hits give low values 0.996 | locus YOR080W, strain dia2, hits give low values 1 | locus YOR083W, strain WHI5, hits give low values 0.954 | locus YOR106W, strain vam3, hits give low values 0.938 | locus YOR136W, strain idh2, hits give low values 1.02 | locus YOR144C, strain elg1, hits give low values 1.01 | locus YOR184W, strain ser1, hits give low values 1 | locus YOR231W, strain MKK1, hits give low values 0.991 | locus YOR265W, strain rbl2, hits give low values 0.989 | locus YOR270C, strain vph1, hits give low values 0.966 | locus YOR290C, strain snf2, hits give low values 0.907 | locus YOR316C, strain cot1, hits give low values 1.01 | locus YPL051W, strain arl3, hits give low values 1.01 | [6] 0.993 | locus YPL078C, strain atp4, hits give low values 0.953 | locus YPL106C, strain sse1, hits give low values 0.976 | locus YPL240C, strain hsp82, hits give low values 1 | locus YPL256C, strain CLN2, hits give low values 0.946 | locus YPR119W, strain clb2, hits give low values 1.01 | locus YPR141C, strain kar3, hits give low values 1.02 | locus YPR163C, strain tif3, hits give low values 1.01 | locus YPR167C, strain met16, hits give low values 1.01 | strain wtn01, hits give low values 1

O=C(O)/C=C/C(O)c1ccc(Cl)cc1 (configuration not stated)
inactive: [7] 0.986 | [8] 1.07 | [9] 0.982 | [10] 1.02 | [11] 1 | [3] 0.983 | [4] 1.03 | [12] 0.997 | [13] 0.997 | [14] 0.986 | [15] 0.98 | [16] 0.998 | locus YPL241C, strain CIN2, hits give low values 0.985

CC(N)c1cccc(Cl)c1Cl (configuration not stated)
inactive: [7] 1.01 | [8] 0.969 | [9] 1 | [1] 0.996 | [10] 1.08 | [11] 1.01 | locus YGR078C, strain PAC10, hits give low values 0.981 | [2] 1.02 | [3] 1 | [5] 1.01 | [12] 0.972 | [13] 0.981 | [14] 0.953 | [15] 1.01 | [16] 1.01 | [6] 1.07

Source: PubChem BioAssay AID1159580 (chemical genetic matrix, 2015)
